Bioassay records as filed in PubChem BioAssay.
Hits are enriched below; roughly 27% of the tested compounds scored in any of these assays.
CYP2C9 act: human CYP2C9 activators, primary screen, biochemical, luminescence | 96,000 compounds, 1.4% hits | AID 1024, 2008 | activation factor at 5 µM | Cytochrome P450 2C9 (Homo sapiens), P11712 | recombinant CYP2C9, luciferin-H conversion; active compounds read high; factor 1 = untreated enzyme, 0 = blocked;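 active = activation factor of 2 or more for CYP2C9 at a 5 µM dose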;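 also: 0 = sulfaphenazole-blocked wells and 1 = vehicle-only wells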
Cav32 inh: Cav3.2 calcium influx blockers – cell-based, Fluo-4 calcium fluorescence, FDSS, MLSMR library, primary screen; Cav3.2-expressing cells; active compounds read low; 100,000 compounds, 4% hits; AID 449739, 2010; Voltage-dependent T-type calcium channel subunit alpha-1H (Homo sapiens), O95180; B-score at 10 µM;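 active = single-dose well whose peak fluorescence ratio is a statistical outlier from its plate by either plate-standardised score or position-corrected B-score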
CYP2C19 inh: blockers of cytochrome P450 2C19 activity – biochemical, luminescence, ADME assay, primary screen. 96,000 compounds, 21% hits. AID 778, 2007. P33261. CYP2C19 Supersomes, luciferin-H EGE luminescence, 30 min. inhibition, % at 5 µM;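 active = CYP2C19 inhibition above a set limit at 5 µM in the primary screen, cut at about 50% in these data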;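 also: plate controls were negative control wells for no effect and 2.5 mM tranylcypromine positive control for full effect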
Target sequence (P33261 whole entry, looked up): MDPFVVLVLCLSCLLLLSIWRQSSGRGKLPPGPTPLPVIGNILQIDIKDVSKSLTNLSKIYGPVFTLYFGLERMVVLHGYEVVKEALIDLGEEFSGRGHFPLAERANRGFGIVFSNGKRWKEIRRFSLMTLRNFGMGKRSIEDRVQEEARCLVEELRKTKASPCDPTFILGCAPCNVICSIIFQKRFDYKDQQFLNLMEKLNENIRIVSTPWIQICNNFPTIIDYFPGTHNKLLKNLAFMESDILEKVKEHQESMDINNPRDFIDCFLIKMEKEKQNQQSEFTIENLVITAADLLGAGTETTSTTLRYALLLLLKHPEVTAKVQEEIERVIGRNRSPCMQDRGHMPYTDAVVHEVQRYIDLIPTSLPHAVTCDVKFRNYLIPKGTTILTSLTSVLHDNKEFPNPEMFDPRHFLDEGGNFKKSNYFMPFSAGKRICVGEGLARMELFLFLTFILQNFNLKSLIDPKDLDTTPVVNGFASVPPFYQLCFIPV
CYP2C19 act: human CYP2C19 activators, primary screen, biochemical, luminescence; 96,000 tested, under 10 active; AID 1025, 2008; Cytochrome P450 2C19 (Homo sapiens), P33261; recombinant CYP2C19, luciferin-H EGE luminescence; active compounds read high; 0 = fully inhibited enzyme, 1 = untreated enzyme; activation factor at 5 µM;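 active = activation factor of at least 2 at 5 µM in the primary screen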;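 also: 0 = wells with 2.5 mM tranylcypromine and 1 = vehicle-only wells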
CYP2C9 inhib: blockers of cytochrome P450 2C9 activity – biochemical, luminescence, ADME assay, primary screen; P11712; CYP2C9 Supersomes, luciferin-H conversion; inhibition, % at 5 µM; 96,000 compounds, 20% hits;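 active = blocking of liver enzyme CYP2C9 beyond about 50% at 5 µM, limit read from the data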
* hit, by the source's call; nt = no result shown.

SMILES | CYP2C9 act | Cav32 inh | CYP2C19 inh | CYP2C19 act | CYP2C9 inhib
C#CCOCCOCCOCCNc1nc(N2CCN(C(=O)C([C@@H](C)CC)n3cc(C(N)COC(=O)C(F)(F)F)nn3)CC2)nc(N2CCN(C(=O)C([C@@H](C)CC)n3cc(C(N)CC(C)C)nn3)CC2)n1 (stereo partly drawn) | nt | -1.07 | nt | nt | nt
COc1ccc(-c2cc3nc(C)cc(N)n3n2)cc1 | 0.7 | -2.02 | 77.1* | 0.2 | 29.7
CCCOC(=O)C1C2C=CC(C3CC23)C1C(=O)OCC(=O)c1ccccc1 (stereo not drawn) | 0.3 | -5.46* | 91.2* | 0.1 | 73.2*
Cc1cccc2sc(NC(=O)CCNS(=O)(=O)c3cccs3)nc12 | 0.2 | -1.78 | 82.0* | 0.2 | 77.8*
COc1cccc(NC(=O)Cc2cccs2)c1 | 0.8 | 0.00469 | 51.1* | 0.5 | 21.3
O=C(c1ccc(Br)cc1)c1cc([N+](=O)[O-])ccc1N1CCCCC1 | 0.4 | -3.63* | 64.9* | 0.4 | 60.7*
COc1ccc2[nH]c(=O)c(CN(C3CCCCC3)C(c3nnnn3Cc3ccco3)C(C)C)cc2c1 (stereo not drawn) | 0.1 | nt | 59.9* | 0.4 | 95.0*
Cc1ccc(S(=O)(=O)N2CCC(=O)N(CCOC(=O)Nc3cccc(Cl)c3)CC2)cc1 | nt | -0.465 | nt | nt | nt
CC1CC(C)CN(S(=O)(=O)c2ccc(C(=O)Nc3sccc3C(N)=O)cc2)C1 (stereo not drawn) | 0.7 | -1.08 | -19.3 | 1.2 | 29.0
COc1ccc(OC)c(C(=O)CN2CCN(S(=O)(=O)c3ccc(Br)cc3)CC2)c1 | 0.4 | nt | 83.3* | 0.2 | 58.5*
COc1ccc(C2=Nn3c(nnc3-c3ccncc3)SC2)cc1OC | 0.4 | 0.000313 | 26.1 | 0.7 | 60.6*
COc1ccc(-n2c(SCC(=O)Nc3nccs3)nnc2-c2ccoc2C)cc1 | 0.4 | -1.49 | 75.2* | 0.2 | 62.4*
CCOC(=O)c1c(C)nc2sc3c(=O)n(-c4ccc(C(C)=O)cc4)cnc3c2c1-c1ccc(Cl)cc1 | 0.1 | -0.437 | 93.8* | 0.1 | 87.9*
S=C(Nc1ccc2snnc2c1)N1CCN(c2ccccn2)CC1 | 0.8 | 0.68 | 25.8 | 0.7 | 17.8
COc1ccc(Nc2oc(COc3ccc(C)cc3)nc2C#N)cc1 | nt | 0.291 | nt | nt | nt
COc1cccc(-c2nn(C)c3sc(C(=O)Nc4ccc5c(c4)OCCO5)cc23)c1 | 0.5 | -1.89 | 14.5 | 0.9 | 48.8
COC(=O)Cc1nnc(NC(=O)C(C)C)s1 | 1 | 0.344 | -1.2 | 1 | -1.8
CCCSC(=O)N(CC)CC(=O)Nc1c(CC)cccc1CC | 0.4 | -1.9 | 65.5* | 0.3 | 61.8*
COC(=O)c1ccc(C2C(C(C)=O)=C(C)Nc3ncnn32)cc1 (stereo not drawn) | 0.7 | 0.299 | 96.5* | 0 | 25.9
Cc1cc(C(=O)CN2C(=O)c3ccccc3C2=O)c(C)n1Cc1cccs1 | nt | 1.04 | nt | nt | nt
CCC1CCCCN1c1ccc([N+](=O)[O-])cc1/C=N/NC(=O)Cn1c2ccccc2c(=O)c2ccccc21 (stereo not drawn) | 0.5 | -2.32 | -7.2 | 1.1 | 49.2
CCn1c(COc2ccccc2)nc2ccccc21 | nt | -0.0085 | nt | nt | nt
CN=C1c2cc3cc(OC)ccc3n2CCN1C | nt | -0.567 | nt | nt | nt
COC(=O)C1=C(COc2ccccc2)NC(=O)NC1c1ccc2ccccc2c1 (stereo not drawn) | nt | -0.0209 | nt | nt | nt
Cc1nnc2ccc(Oc3ccc(-c4ccccc4)cc3)nn12 | 0.8 | -1.28 | 16.2 | 0.8 | 22.0
SMILES | CYP2C9 act | Cav32 inh | CYP2C19 inh | CYP2C19 act | CYP2C9 inhib
CN(Cc1ccccc1)c1oc(-c2ccco2)nc1C#N | 0.4 | -4.19* | 58.8* | 0.4 | 62.0*
CC1CCc2nc(NC(=O)c3ccc(S(=O)(=O)N4CCCc5ccccc54)cc3)sc2C1 (stereo not drawn) | 0.5 | -1.05 | 0.9 | 1 | 54.3*
N#CCCN(Cc1cccnc1)C(=O)Nc1ccc(Cl)c(Cl)c1 | 0.4 | 0.893 | 92.1* | 0.1 | 63.8*
CC1(C)CC(OC(=O)c2ccco2)CC(C)(C)N1O | 0.8 | -0.585 | 7.1 | 0.9 | 18.6
COc1ccc(CCNC(=O)C2CC3Cn4c(nc5ccccc54)C3N2c2ccccc2)cc1 (stereo not drawn) | nt | -0.0354 | nt | nt | nt
COCCn1c(SCC(=O)Nc2cccc(OC)c2)nnc1-c1ccccc1 | 0.9 | -3.68 | 21.8 | 0.8 | 9.0
Cc1ccc(OCCCC(=O)Nc2nccs2)cc1 | 0.5 | -0.535 | 53.9* | 0.5 | 54.7*
Cc1ccc(-n2nc3c(c2NC(=O)c2ccc(Br)o2)CSC3)c(C)c1 | 0.3 | -1.71 | 19.4 | 0.8 | 67.1*
Cc1ccc(S(=O)(=O)N2CCN(S(=O)(=O)c3ccccc3)C2)cc1 | 0.4 | nt | 56.2* | 0.4 | 57.4*
CCCCc1ccc(NS(=O)(=O)c2cccs2)cc1 | 0.4 | -5* | 49.3 | 0.5 | 58.8*
CCOC(=O)NC(NC(=S)Nc1ccccc1[N+](=O)[O-])C(Cl)(Cl)Cl (stereo not drawn) | 0.1 | -1.42 | 98.3* | 0 | 93.2*
Cc1c(N=Cc2c(O)n(C3CCCCC3)c(=O)[nH]c2=O)c(=O)n(-c2ccccc2)n1C | 0.8 | 1.29 | -14.7 | 1.1 | 15.3
CC(=O)N1CCC(O)(c2cccc(C(F)(F)F)c2)CC1 | 0.9 | 1.36 | 27.5 | 0.7 | 9.9
CCCC(=Nc1ccc(N)cc1)C1=C(O)C(C(=O)OC)C(C)(C)CC1=O (stereo not drawn) | 0.6 | -5.12* | 31.4 | 0.7 | 40.6
COc1ccc(S(=O)(=O)N2CCN(Cc3cccc(Cl)c3)CC2)cc1 | 0.4 | -0.575 | 93.9* | 0.1 | 60.8*
CCOC(=O)c1ccc(NS(=O)(=O)c2ccc(SC)cc2)cc1 | 0.5 | -1.25 | -0.4 | 1 | 46.2
Cc1cc(C2=CC(C)(c3cc(C)oc3C)Nc3nc(C(F)(F)F)nn32)c(C)o1 (stereo not drawn) | 0.1 | -3.55 | 41.4 | 0.6 | 87.3*
Cc1onc(-c2ccccc2Cl)c1C(=O)N(Cc1nc(-c2ccccc2)no1)C1CCCCC1 | 0.1 | -3.5 | 95.3* | 0 | 85.8*
CC(C)NC(=O)CSc1nc2ccccc2n1CC(=O)N1CCc2ccccc21 | 0.1 | 0.222 | 72.1* | 0.3 | 94.6*
CCn1ccc(C(=O)NC2=C(C#N)CCC2)n1 | 0.9 | 0.0185 | 9.8 | 0.9 | 6.1
COc1ccc(C2=C(C=Nc3c(C)n(C)n(-c4ccccc4)c3=O)C(c3ccccc3C)c3ccccc3O2)cc1OC (stereo not drawn) | 0.6 | -0.917 | 13.8 | 0.9 | 40.4
CCCNC(=O)c1cc2c(C(F)(F)F)nn(C)c2s1 | 1 | 0.628 | 5.5 | 0.9 | -0.4
C=CCn1c(Cc2cccs2)nnc1SCC(=O)Nc1cc(OC)cc(OC)c1 | 0.6 | 1.17 | 78.8* | 0.2 | 39.0
